CHO-K1 Ca ag – counter-screen for M1 agonists: effect in parental CHO-K1 cells. Fluo-8 calcium fluorescence; scaled to maximal ATP response, vehicle zero. activation, % at 3 µM. hit rate 0.48% among 360,000. AID 602248; in the data active means activation above about 15%;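 further: untransfected CHO-K1 host cells lacking M1 receptor as counterscreen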
CHO-K1 Ca antag – M1 antagonist counterscreen hit in parental CHO-K1 cells; hit rate 0.6% among 360,000; ATP-induced calcium, Fluo-8 fluorescence; inhibition, % at 3 µM; AID 602250;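 active means inhibition above a per-plate cutoff, the plate's mean sample inhibition plus 3 SD, cut at about 24% in these data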;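 further: 0% = DMSO plus EC80 ATP and 100% = DMSO alone without ATP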
CHRM1 antagonist – antagonists of human M1 muscarinic receptor | CHO-K1 hM1, Fluo-8 calcium fluorescence, ACh EC80 antagonist | inhibition, % at 3 µM | hit rate 1.3% among 360,000;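 active means percent inhibition above its own plate's cutoff, namely the mean of that plate's compound wells plus 3 SD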;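 further: peak over basal fluorescence ratio during 140 s after agonist addition; 0% = ACh EC80 plus DMSO and 100% = DMSO alone without agonist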
Target sequence (P11229 whole entry, looked up): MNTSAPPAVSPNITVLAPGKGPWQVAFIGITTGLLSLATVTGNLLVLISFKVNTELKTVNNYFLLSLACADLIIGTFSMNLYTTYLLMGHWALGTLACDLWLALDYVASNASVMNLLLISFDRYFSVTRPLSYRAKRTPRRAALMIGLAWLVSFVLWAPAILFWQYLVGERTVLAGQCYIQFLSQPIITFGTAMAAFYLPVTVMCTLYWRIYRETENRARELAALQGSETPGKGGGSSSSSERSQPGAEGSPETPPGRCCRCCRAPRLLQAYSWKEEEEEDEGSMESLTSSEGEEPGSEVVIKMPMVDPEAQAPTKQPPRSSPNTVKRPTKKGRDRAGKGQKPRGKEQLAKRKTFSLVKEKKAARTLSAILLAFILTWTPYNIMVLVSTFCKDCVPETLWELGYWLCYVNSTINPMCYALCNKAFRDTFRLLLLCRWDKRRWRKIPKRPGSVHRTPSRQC
M1 PAM – human CHRM1 positive allosteric modulation | P11229 | CHO-K1 hM1, Fluo-8 calcium fluorescence, ACh EC20; 0% = ACh EC20, 100% = maximal ACh | activation, % at 3 µM | hit rate 0.088% among 360,000; in the data active means activation above about 19%, passing the limit was not always enough
M1 PAM parental – counter-screen for M1 PAMs: effect in parental CHO-K1 cells; ATP EC20, Fluo-8 calcium fluorescence; 0% at ATP EC20, 100% at ATP max; hit rate 0.02% among 360,000; AID 602247; activation, % at 3 µM;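 active means activation above the run cutoff, the mean activation of all test compounds plus 3 SD, cut at about 40% in these data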;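 further: peak over basal fluorescence ratio in a 140 s read after ATP addition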
CHRM1 agonist – agonists of human M1 muscarinic receptor; P11229; CHO-K1 hM1, Fluo-8 calcium fluorescence, agonist mode; 0% DMSO, 100% acetylcholine EC100; activation, % at 3 µM; hit rate 0.33% among 360,000; AID 588814;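 active means activation above the run's mean compound activation plus 3 SD, cut at about 16% in these data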;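 further: peak over basal fluorescence ratio within a 140 s kinetic read after compound addition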
The depositor's hits bear a star; . = not tested or not shown. An excerpt weighted towards active compounds, which were near 2.3% of everything screened.

SMILES	CHO-K1 Ca ag	CHO-K1 Ca antag	CHRM1 antagonist	M1 PAM	M1 PAM parental	CHRM1 agonist
CN=C1NC(C)(C)C2CCC(C)(CC2)S1	1.7	-11.4	39.1*	-29.2	16.3	-9.5
Fc1ccc(-n2nnc(-c3cccnc3)n2)cc1	0.7	-12.2	-23.5	17.9	17.2	-0.8
Cc1ccc(Sc2ccc(NC(=O)CCN3C(=O)NC4(CCCC4)C3=O)cc2)c(C)c1	3.8	2.6	35.0*	-14.0	15.7	-4.9
Fc1ccccc1Nc1nc(-c2ccncc2)nc2ccccc12	1.0	-0.9	3.1	2.1	-2.0	-6.8
COc1cc(OC)c(OC)cc1CNC(=O)c1cccc(S(=O)(=O)N2CCc3ccccc3C2)c1	12.1	5.1	35.6*	-14.9	-19.1	1.5
O=C(NCC(c1ccco1)N1CCCCC1)C(c1ccccc1)c1ccccc1 (stereo not drawn)	0.1	-10.5	77.9*	-24.5	4.7	-7.8
N#Cc1c(N)[nH]c(=S)c(C#N)c1-c1ccccc1	0.2	24.1*	-2.7	5.4	-3.6	-3.6
O=S(=O)(O)c1cc(O)ccc1O	0.5	0.0	-24.1	-9.1	4.7	34.8*
COc1ccc2nc(C)cc(NCc3ccc(F)cc3)c2c1	3.8	4.5	28.7*	-10.2	15.7	2.4
COc1ccc(-n2nnc3c(=O)n(CC(=O)N4CCCc5ccccc54)cnc32)cc1	0.3	12.3	0.9	-1.6	3.0	-1.1
COC(=O)C1CCN(C(=O)CSc2nnc(-c3ccccc3)o2)CC1	2.4	-3.3	-7.4	9.3	12.6	-1.1
Cc1nc2ccccc2c(=O)n1/N=C/c1cn[nH]c1-c1ccccc1	1.4	-0.7	7.6	-8.5	7.8	-3.3
COc1cccc(/C=N/NC(=O)c2cc(-c3ccccn3)nc3ccccc23)c1O	4.3	-16.3	37.2*	-11.3	3.8	-4.6
CCN(C(=O)c1ccc(C(C)(C)C)cc1)c1nnc(Cn2nnc3ccccc32)s1	8.1	31.3*	36.9*	-19.1	-7.2	0.5
COc1ccc(C(=O)NC2CCCc3c2cnn3-c2ccc(C)c(C)c2)c(OC)c1OC (stereo not drawn)	2.4	1.3	-13.2	1.8	9.4	-2.0
CC1CCN(C(=O)COC(=O)/C=C/c2ccco2)CC1	-0.2	-27.7	-4.3	0.6	15.4	-3.1
OCCC1CN(CC#Cc2ccccc2)CCN1C1CCCC1 (stereo not drawn)	0.2	-16.9	4.5	-0.7	3.5	-6.3
S=c1[nH]nc(-c2ccncc2)n1/N=C/C(Cl)=C\c1ccccc1	1.3	-15.2	10.6	0.9	7.7	38.9*
Cc1cc2nc(-c3ccccc3)c(Cc3cccc(Cl)c3)n2c(C)c1Br	-0.4	-3.1	.	.	13.0	.
O=C(N/N=C\c1c(O)ccc2ccccc12)c1cncc(Br)c1	39.4*	6.4	-8.4	1.5	-11.3	41.8*
Cc1cc(O)ccc1NC(=O)CCN1C(=O)c2ccc([N+](=O)[O-])cc2C1=O	0.6	-4.7	2.2	28.5*	12.0	-3.3
CC(C)CCN1CCN(Cc2cccc(-n3cccn3)c2)CC1CCO (stereo not drawn)	0.4	3.7	-0.1	-1.8	-8.6	-7.5
Cc1cccc(NC(=O)NNC(=O)c2cc3occc3[nH]2)c1C	-0.1	-8.3	-1.9	3.9	11.5	-2.5
O=C(CN1CCC(O)CC1)N1c2ccccc2C=Cc2ccccc21	0.6	-8.0	47.0*	-24.3	12.7	-9.6
O=C(O)CCCNc1ccc([N+](=O)[O-])c(NCCCC(=O)O)n1	0.5	-4.2	-6.5	7.1	9.3	-5.3
